Here are results for 60 compounds from PubChem BioAssay AID488847 (NMMLSC, 2010).

Structures are written as SMILES. About 1,900 (0.58%) of roughly 330,000 compounds were called active. For the sample, actives were picked, then their nearest neighbours and some compounds at random. Values without a mark were called inactive.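 How the source made its calls: active means inhibition of aptamer binding above 40%, roughly 3 SD of noise, on plates passing a quality check; inactive means the rest.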

The experiment deals with Beta-adrenergic receptor kinase 1 (Homo sapiens) (UniProt P25098). The experiment can be described thus: compounds blocking aptamer binding on GRK2 – biochemical, human GRK2, bead flow cytometry, HTS, primary screen (AID 488847).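 Further: median bead fluorescence of bound FAM aptamer so fluorescent compounds give negative values.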 The settings on record: FAM-aptamer displacement from GRK2, at 10 µM, stronger effect = higher value.
Sequence of Beta-adrenergic receptor kinase 1 (Homo sapiens) (P25098 whole entry, looked up): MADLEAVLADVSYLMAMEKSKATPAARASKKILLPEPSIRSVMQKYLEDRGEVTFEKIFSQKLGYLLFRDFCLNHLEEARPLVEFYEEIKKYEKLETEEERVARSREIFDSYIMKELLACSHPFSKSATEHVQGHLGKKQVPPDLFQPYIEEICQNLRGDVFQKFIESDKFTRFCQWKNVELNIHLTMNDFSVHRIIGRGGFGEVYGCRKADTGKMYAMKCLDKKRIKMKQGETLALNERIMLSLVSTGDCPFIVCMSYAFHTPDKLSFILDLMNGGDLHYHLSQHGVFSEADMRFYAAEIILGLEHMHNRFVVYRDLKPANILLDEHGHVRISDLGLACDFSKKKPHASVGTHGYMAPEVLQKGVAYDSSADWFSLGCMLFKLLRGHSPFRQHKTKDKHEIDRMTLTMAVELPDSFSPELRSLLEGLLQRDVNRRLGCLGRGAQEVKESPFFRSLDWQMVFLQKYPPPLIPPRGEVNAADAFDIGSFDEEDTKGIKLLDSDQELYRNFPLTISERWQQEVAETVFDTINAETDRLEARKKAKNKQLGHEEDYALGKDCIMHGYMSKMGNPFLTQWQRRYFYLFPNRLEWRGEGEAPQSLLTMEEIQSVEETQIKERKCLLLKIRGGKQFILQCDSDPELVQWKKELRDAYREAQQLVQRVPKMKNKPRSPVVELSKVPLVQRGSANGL
In the case of `Cc1ncc(CC(=O)n2cc(C(=O)c3cc(Cl)ccc3O)cn2)s1`, the inhibition of aptamer binding was 6%.

Turning to `CCC(C)(C)N=C(NC#N)Nc1cccnc1`, the inhibition of aptamer binding was 0%.

Consider `Cc1nn(Cc2ccc(F)cc2)c(C)c1NC(=O)c1noc2c1CCc1ccccc1-2`, for which the inhibition of aptamer binding was 73% (active).

In the case of `O=C(CSc1nc2ccccc2c(=O)n1-c1ccc(F)cc1)NC1CC1`, the inhibition of aptamer binding was 0%.

On to `COc1ccc(S(=O)(=O)N2CCOCC2)cc1C(=O)NC1CCCCC1`, for which the inhibition of aptamer binding was 3%.

For the compound `CCCCn1nc(C(=O)OCC(=O)Nc2sccc2C(N)=O)c2ccccc2c1=O`, the inhibition of aptamer binding is 84% (active).

For the compound `CCCCn1c(SCC(=O)N2CCOCC2)nc2c1c(=O)n(C)c(=O)n2C`, the inhibition of aptamer binding was 0%.

Regarding `COc1cc2c(-c3ccc4c(c3)OCO4)c(-c3ccsc3)oc(=O)c2cc1OC`, the inhibition of aptamer binding was 0%.

`COc1ccccc1N(C)S(=O)(=O)c1ccc(Cl)c(C(=O)Nc2ccncc2)c1`: the inhibition of aptamer binding is 0%.

As for `O=C(N/N=C/c1cccc(Br)c1)c1ccc(N2CCCC2=O)cc1`, the inhibition of aptamer binding was 0%.

As to `S=C(Nc1cccnc1)Nc1ccccn1`, the inhibition of aptamer binding was 1%.

Consider `CCN(CC(=O)NCc1ccc(Cl)cc1)C(=O)c1c(C)noc1C`, for which the inhibition of aptamer binding is 0%.

Turning to `CN(Cc1ccccc1)C(=O)c1ccc(COc2ccccc2)cc1`, the inhibition of aptamer binding was 0%.

Consider `O=S(=O)(c1ccc(NC(=S)NN=C(C2CC2)C2CC2)cc1)N1CCOCC1`, for which the inhibition of aptamer binding was 1%.

For the compound `CCOC(=O)C1=C(N)N(c2ccc(C)cc2)C2=C(C(=O)CCC2)C1c1cccs1` (stereo not given), the inhibition of aptamer binding is 45% (active).

Turning to `CC(C)(C)OC(=O)N/N=C/c1ccc(C(=O)O)cc1`, the inhibition of aptamer binding is 0%.

On to `CC(NCc1cccs1)C(=O)Nc1cc(Cl)cc(Cl)c1` (stereo not given), for which the inhibition of aptamer binding was 0%.

Consider `COc1nc(NC2CCCCC2)nc(N2CCCCCC2)n1`, for which the inhibition of aptamer binding was 1%.

With `Nc1ccc2nc3c(=O)[nH]c(=S)[nH]c3nc2c1`, the inhibition of aptamer binding was 70% (active).

For `CCCCn1c(N)c(N(CCC(C)C)C(=O)c2ccc([N+](=O)[O-])o2)c(=O)[nH]c1=O`, the inhibition of aptamer binding was 55% (active).

Consider `COCc1ccc(CN2CCC(Oc3ccc(C(=O)NCc4ccccn4)cc3)CC2)o1`, for which the inhibition of aptamer binding was 0%.

Consider `CCCc1nc2ccccc2c(C(=O)OCc2nnc(-c3cc(OC)c(OC)c(OC)c3)o2)c1CC`, for which the inhibition of aptamer binding is 41% (active).

Regarding `CCc1ccc2oc(=O)cc(CN3CCCCC3C)c2c1` (stereo not given), the inhibition of aptamer binding was 0%.

For `COc1cccc(/C=C(/CC(=O)Nc2ccc(N3CCOCC3)cc2)c2nc3ccccc3s2)c1`, the inhibition of aptamer binding was 0%.

As to `Cc1nc(Nc2ccc3c(c2)OCCO3)c2nnn(Cc3ccccc3Cl)c2n1`, the inhibition of aptamer binding is 0%.

With `Cc1nn(Cc2ccc(F)cc2)c(C)c1NC(=O)c1cccnc1Cl`, the inhibition of aptamer binding is 5%.

`O=C(c1ccc(Cl)cc1)c1ccc(OCC(O)CN2CCCCC2)cc1` (stereo not given): the inhibition of aptamer binding is 43% (active).

On to `CC(=O)N1CC[n+]2c(-c3ccc([N+](=O)[O-])cc3)csc21`, for which the inhibition of aptamer binding is 92% (active).

As to `Cc1nn(Cc2ccc(Cl)c(Cl)c2)c(C)c1NC(=O)c1cc(C2CC2)on1`, the inhibition of aptamer binding was 0%.

For the compound `O=[N+]([O-])c1cccc2ncccc12`, the inhibition of aptamer binding is 4%.

`O=C(Nc1ccccc1-c1nc2ccccc2[nH]c1=O)c1cccs1`: the inhibition of aptamer binding is 1%.

As to `O=C(NNc1ncnc2c1cnn2-c1ccccc1)c1ccco1`, the inhibition of aptamer binding is 97% (active).

On to `O=C(O)C1CCN(C(=O)OCc2ccccc2)CC1`, for which the inhibition of aptamer binding was 0%.

As for `CCOc1ccc(-n2c(SCC(=O)OC)nc3sc4c(c3c2=O)CCN(C)C4)cc1`, the inhibition of aptamer binding was 1%.

Regarding `CC1(c2ccccc2)CC(C)(C)N(C(=O)c2cc([N+](=O)[O-])cc([N+](=O)[O-])c2)c2ccccc21` (stereo not given), the inhibition of aptamer binding was 0%.

As to `COc1ccc(NC(=O)Cn2ncn3c(cc4ccccc43)c2=O)c(OC)c1OC`, the inhibition of aptamer binding is 1%.

As to `Cc1ccc(-c2cc(=O)[nH]c(NCc3ccccc3)n2)cc1`, the inhibition of aptamer binding was 2%.

In the case of `COc1cc(C(=O)OCC(=O)N(CC(C)C)C2CCS(=O)(=O)C2)ccc1OCC(C)C` (stereo not given), the inhibition of aptamer binding is 100% (active).

As for `COc1ccc(C2=NN(C(=O)CSc3nc(=O)n4ccc(C)cc4n3)C(c3ccc(C)cc3)C2)cc1` (stereo not given), the inhibition of aptamer binding is 2%.

For `C=CCOc1ccc(/C=C2\SC(=S)N(CCC(=O)O)C2=O)cc1`, the inhibition of aptamer binding was 0%.

As for `Cc1ccc2c(c1)C1CN(C)CCC1N2S(=O)(=O)c1ccc(Oc2ccc([N+](=O)[O-])cc2)cc1` (stereo not given), the inhibition of aptamer binding is 0%.

Consider `CC1CCC(NC(=O)c2ccc(N3CCCC3=O)cc2)CC1` (stereo not given), for which the inhibition of aptamer binding was 0%.

In the case of `O=C(CSc1ccccc1)Nc1cccc(S(=O)(=O)N2CCOCC2)c1`, the inhibition of aptamer binding is 2%.

Regarding `O=C(OCc1ccccc1F)c1ccc2c(c1)OCCO2`, the inhibition of aptamer binding is 0%.

With `C/C=C\C=C\C(=O)N1CC2(CC(c3cccc(NC(=O)/C(C)=C\C)c3)=NO2)C[C@H]1C(N)=O` (stereo not given in full), the inhibition of aptamer binding is 1%.

Turning to `CC1CCN(CC(O)COc2ccc(C(=O)c3ccccc3)cc2)CC1` (stereo not given), the inhibition of aptamer binding was 0%.

`COc1cc(OC)c(C2=NOC(C(=O)Nc3c(C)n(C)n(-c4ccccc4)c3=O)C2)cc1Cl` (stereo not given): the inhibition of aptamer binding was 1%.

As for `CC(Sc1nnc(-c2ccccc2F)n1C1CC1)C(N)=O` (stereo not given), the inhibition of aptamer binding was 0%.

In the case of `CSc1nc2ccccc2c(=O)n1Cc1ccc(F)cc1`, the inhibition of aptamer binding is 76% (active).

As to `c1ccc(Cc2cc[n+](Cc3ccccc3)cc2)cc1`, the inhibition of aptamer binding was 0%.

As for `COc1cc(OC)cc(C(=O)Nc2nnc(SCC(=O)NCC3CCCO3)s2)c1` (stereo not given), the inhibition of aptamer binding was 0%.

On to `NC(=O)c1ccsc1NC(=O)COC(=O)Cc1n[nH]c(=O)c2ccccc12`, for which the inhibition of aptamer binding was 2%.

With `CC(C)CC(=O)Nc1ccc(Cc2ccncc2)cc1`, the inhibition of aptamer binding was 0%.

On to `O=C(C1CCC1)N1CCN(S(=O)(=O)c2ccc([N+](=O)[O-])cc2)CC1`, for which the inhibition of aptamer binding is 1%.

As for `Cc1ccc(NC(=O)COc2ccc(/C=C3/NC(=O)NC3=O)cc2)cc1`, the inhibition of aptamer binding is 0%.

In the case of `Cc1ccc(NC(=O)COC(=O)CNC(=O)c2ccc(Cl)cc2Cl)cc1S(=O)(=O)N1CCOCC1`, the inhibition of aptamer binding was 2%.

As for `N/C(=N\OC(=O)CCC1CCCCC1)c1ccccn1`, the inhibition of aptamer binding was 0%.

With `COc1cc(NC(=O)c2[nH]cnc2C(N)=O)cc(C(=O)Nc2cccc(C(F)(F)F)c2)c1`, the inhibition of aptamer binding was 0%.

With `Cc1ccc(-c2nc(CS(=O)CC(=O)NC3CCCC3)c(C)o2)cc1` (stereo not given), the inhibition of aptamer binding was 0%.

In the case of `CCOC(=O)C(C)n1cnc2scc(-c3ccc(C)c(C)c3)c2c1=O` (stereo not given), the inhibition of aptamer binding was 64% (active).
